Assay results reported in publication PMC7862700, “An all-to-all approach to the identification of sequence-specific readers for epigenetic DNA modifications on cytosine”.

Key:
Experiment in all cases: DAPPL (digital affinity profiling via proximity ligation, sequencing); 10 mM Tris-HCl pH 7.5, 50 mM NaCl, 1 mM DTT, 4% glycerol, room temperature, 30 min; GST-TFs on glutathione beads, 16-mer random dsDNA library, 0.1% formaldehyde crosslink after washing; high values mean tight binding
FEV = target: T1, FEV (Homo sapiens, UniProt Q99581 1-238); conditions: protein: recombinant; tags: N-terminal GST; dsDNA, one strand shown
T1 sequence: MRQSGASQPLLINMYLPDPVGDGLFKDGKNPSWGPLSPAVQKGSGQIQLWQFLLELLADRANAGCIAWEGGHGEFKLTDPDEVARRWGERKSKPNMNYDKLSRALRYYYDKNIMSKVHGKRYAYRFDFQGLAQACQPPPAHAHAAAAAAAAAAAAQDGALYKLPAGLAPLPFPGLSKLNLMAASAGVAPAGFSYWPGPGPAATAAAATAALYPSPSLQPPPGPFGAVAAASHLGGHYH
How it was run: (§1)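 After expression in yeast as GST fusions, human transcription factors were bound to glutathione beads, DNA-barcoded and mixed with a tag-only sample. The pools were incubated with 200 nmole of a 16-mer random double-stranded DNA library in Tris/NaCl/DTT/glycerol buffer (30 min, room temperature), washed and crosslinked with 0.1% formaldehyde. Proximity ligation with BsaI/T4 ligase ran for 1 h at 37 °C, before PCR amplification and sequencing on an Illumina NextSeq500. Binding signal is a hexamer's read frequency for a factor divided by its frequency for the tag-only sample.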

ETV5 = ETV5 (Homo sapiens, UniProt P41161 1-510); conditions: protein: recombinant; tags: N-terminal GST; dsDNA, one strand shown
How it was run: as §1

HSF1 = HSF1 (Homo sapiens, UniProt Q00613 1-529); conditions: protein: recombinant; tags: N-terminal GST; chain copies: 3; dsDNA, one strand shown
How it was run: as §1

SPIC = target: T2, SPIC (Homo sapiens, UniProt Q8N5J4 1-248); conditions: protein: recombinant; tags: N-terminal GST; dsDNA, one strand shown
T2 sequence: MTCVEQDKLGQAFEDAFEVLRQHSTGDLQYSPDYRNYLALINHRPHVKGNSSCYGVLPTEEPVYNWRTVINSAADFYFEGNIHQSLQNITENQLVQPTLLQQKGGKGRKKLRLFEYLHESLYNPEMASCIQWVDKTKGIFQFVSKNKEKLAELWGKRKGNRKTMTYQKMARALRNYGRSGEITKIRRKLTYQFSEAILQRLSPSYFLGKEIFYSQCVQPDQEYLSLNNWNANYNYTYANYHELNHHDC
How it was run: as §1

ELF4 = ELF4 (Homo sapiens, UniProt Q99607 1-663); conditions: protein: recombinant; tags: N-terminal GST; dsDNA, one strand shown
How it was run: as §1

ELK4 = target: T3, ELK4 (Homo sapiens, UniProt P28324-2 1-405); conditions: protein: recombinant; tags: N-terminal GST; dsDNA, one strand shown
T3 sequence: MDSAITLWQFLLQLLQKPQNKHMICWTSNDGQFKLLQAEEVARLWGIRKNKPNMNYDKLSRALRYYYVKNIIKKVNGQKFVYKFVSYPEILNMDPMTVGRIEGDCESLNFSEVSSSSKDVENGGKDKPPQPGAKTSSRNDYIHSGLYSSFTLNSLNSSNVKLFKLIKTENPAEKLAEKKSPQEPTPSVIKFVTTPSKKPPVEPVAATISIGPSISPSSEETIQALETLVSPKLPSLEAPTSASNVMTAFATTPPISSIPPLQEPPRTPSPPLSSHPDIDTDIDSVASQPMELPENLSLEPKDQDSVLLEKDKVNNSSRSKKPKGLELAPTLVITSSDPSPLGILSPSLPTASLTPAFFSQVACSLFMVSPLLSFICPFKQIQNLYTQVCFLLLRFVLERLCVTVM
How it was run: as §1

ETV2 = target: T4, ETV2 (Homo sapiens, UniProt O00321 1-342); conditions: protein: recombinant; tags: N-terminal GST; dsDNA, one strand shown
T4 sequence: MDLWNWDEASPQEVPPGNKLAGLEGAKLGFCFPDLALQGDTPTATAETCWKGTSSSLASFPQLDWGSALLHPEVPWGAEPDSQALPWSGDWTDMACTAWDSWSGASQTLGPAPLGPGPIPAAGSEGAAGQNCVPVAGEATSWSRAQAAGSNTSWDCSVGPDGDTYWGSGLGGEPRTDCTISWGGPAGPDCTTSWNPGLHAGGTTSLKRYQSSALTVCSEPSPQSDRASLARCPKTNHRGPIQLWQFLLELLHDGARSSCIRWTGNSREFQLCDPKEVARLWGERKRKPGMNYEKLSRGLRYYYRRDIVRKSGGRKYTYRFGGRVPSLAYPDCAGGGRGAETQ
How it was run: as §1

ELF3 = target: T5, ELF3 (Homo sapiens, UniProt P78545 1-371); conditions: protein: recombinant; tags: N-terminal GST; dsDNA, one strand shown
T5 sequence: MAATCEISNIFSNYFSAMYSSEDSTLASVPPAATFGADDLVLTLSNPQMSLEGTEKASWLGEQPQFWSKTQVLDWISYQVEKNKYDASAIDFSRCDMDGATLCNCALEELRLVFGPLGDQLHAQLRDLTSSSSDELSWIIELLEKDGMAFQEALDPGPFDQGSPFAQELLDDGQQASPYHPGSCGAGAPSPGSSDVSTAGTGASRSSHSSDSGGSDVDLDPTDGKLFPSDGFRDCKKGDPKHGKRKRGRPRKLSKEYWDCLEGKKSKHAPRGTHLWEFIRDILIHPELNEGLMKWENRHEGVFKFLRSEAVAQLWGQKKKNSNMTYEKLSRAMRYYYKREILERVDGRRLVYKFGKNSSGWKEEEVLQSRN
How it was run: as §1

CRX = CRX (Homo sapiens, UniProt O43186 1-299); conditions: protein: recombinant; tags: N-terminal GST; dsDNA, one strand shown
How it was run: as §1

ETV1 = ETV1 (Homo sapiens, UniProt P50549 1-477); conditions: protein: recombinant; tags: N-terminal GST; dsDNA, one strand shown
How it was run: as §1

Chain of HSF1 (Q00613 whole entry): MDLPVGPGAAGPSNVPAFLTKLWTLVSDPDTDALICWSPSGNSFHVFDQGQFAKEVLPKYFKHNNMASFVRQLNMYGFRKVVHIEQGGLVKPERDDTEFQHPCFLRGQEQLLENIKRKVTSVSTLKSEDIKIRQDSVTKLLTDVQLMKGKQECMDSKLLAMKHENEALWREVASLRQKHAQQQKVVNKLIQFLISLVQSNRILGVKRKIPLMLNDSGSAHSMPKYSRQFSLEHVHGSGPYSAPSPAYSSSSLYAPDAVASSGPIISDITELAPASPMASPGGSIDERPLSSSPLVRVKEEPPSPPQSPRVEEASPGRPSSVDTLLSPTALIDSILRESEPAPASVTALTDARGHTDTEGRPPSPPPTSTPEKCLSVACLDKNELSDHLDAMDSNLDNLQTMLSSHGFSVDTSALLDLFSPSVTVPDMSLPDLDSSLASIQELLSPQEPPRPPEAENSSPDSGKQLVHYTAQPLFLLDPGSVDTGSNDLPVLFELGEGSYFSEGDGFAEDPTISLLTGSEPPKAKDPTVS
Chain of ETV1 (P50549 whole entry): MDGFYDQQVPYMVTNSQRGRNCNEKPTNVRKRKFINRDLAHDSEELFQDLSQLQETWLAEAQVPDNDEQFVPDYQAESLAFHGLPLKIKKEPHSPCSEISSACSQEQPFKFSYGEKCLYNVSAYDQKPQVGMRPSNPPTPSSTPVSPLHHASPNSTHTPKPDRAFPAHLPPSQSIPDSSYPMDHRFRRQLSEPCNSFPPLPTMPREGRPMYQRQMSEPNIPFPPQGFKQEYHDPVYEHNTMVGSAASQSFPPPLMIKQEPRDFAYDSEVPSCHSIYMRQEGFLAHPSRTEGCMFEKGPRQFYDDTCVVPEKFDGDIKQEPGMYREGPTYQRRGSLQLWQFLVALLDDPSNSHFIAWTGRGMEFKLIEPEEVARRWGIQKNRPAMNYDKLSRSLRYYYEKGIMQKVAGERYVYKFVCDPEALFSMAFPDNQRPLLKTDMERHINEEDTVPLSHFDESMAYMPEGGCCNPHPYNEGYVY
Chain of ETV5 (P41161 whole entry): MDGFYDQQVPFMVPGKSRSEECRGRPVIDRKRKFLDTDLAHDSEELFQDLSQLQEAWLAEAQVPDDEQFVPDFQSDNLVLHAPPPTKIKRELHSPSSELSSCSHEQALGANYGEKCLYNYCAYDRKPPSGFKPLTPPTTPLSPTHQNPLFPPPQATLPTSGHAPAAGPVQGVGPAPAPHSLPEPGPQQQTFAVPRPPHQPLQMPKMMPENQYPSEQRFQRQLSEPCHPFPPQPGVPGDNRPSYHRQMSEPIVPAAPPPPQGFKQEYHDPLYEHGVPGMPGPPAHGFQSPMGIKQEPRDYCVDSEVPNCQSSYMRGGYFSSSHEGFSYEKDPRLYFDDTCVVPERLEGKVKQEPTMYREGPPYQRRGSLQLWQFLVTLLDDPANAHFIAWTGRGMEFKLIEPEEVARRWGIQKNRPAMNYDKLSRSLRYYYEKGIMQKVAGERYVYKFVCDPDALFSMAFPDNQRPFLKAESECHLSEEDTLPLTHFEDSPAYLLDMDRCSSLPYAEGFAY
Chain of CRX (O43186 whole entry): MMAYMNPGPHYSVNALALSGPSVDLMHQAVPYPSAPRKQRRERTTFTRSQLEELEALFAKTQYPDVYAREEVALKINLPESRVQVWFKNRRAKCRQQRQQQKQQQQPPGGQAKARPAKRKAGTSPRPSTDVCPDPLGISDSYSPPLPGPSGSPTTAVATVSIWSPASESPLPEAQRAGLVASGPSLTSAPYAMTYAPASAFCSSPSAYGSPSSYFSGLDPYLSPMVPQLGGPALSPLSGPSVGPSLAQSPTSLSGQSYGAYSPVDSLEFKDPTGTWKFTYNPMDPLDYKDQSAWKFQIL
Chain of ELF4 (Q99607 whole entry): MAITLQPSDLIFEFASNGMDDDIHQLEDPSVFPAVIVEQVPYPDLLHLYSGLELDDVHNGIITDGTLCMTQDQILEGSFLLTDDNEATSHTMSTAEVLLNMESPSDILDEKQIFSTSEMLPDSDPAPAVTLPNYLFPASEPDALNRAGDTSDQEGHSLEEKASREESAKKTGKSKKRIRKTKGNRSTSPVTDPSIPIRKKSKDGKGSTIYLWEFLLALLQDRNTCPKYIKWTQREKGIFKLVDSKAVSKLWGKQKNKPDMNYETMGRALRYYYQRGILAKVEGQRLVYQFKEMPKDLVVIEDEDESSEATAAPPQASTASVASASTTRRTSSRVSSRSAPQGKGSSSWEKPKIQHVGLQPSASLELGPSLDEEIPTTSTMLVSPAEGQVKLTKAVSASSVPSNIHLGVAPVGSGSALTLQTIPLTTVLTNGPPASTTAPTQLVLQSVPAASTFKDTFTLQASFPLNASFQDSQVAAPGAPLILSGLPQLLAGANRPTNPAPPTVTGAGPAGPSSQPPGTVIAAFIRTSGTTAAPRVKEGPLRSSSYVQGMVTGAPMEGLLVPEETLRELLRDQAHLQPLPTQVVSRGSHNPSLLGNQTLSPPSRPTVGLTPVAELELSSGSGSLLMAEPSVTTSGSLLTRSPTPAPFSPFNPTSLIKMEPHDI

Sequence	binding signal (FEV)	binding signal (ETV5)	binding signal (HSF1)	binding signal (SPIC)	binding signal (ELF4)	binding signal (ELK4)	binding signal (ETV2)	binding signal (ELF3)	binding signal (CRX)	binding signal (ETV1)
ATTGAT	1.25 fold enrichment (6-mer frequency, TF over GST control)	1.2 fold enrichment (6-mer frequency, TF over GST control)	1.37 fold enrichment (6-mer frequency, TF over GST control)	1.42 fold enrichment (6-mer frequency, TF over GST control)	1.32 fold enrichment (6-mer frequency, TF over GST control)	1.38 fold enrichment (6-mer frequency, TF over GST control)	1.3 fold enrichment (6-mer frequency, TF over GST control)	1.22 fold enrichment (6-mer frequency, TF over GST control)	1.46 fold enrichment (6-mer frequency, TF over GST control)	1.39 fold enrichment (6-mer frequency, TF over GST control)
TACTCC	1.25 fold enrichment (6-mer frequency, TF over GST control)	1.27 fold enrichment (6-mer frequency, TF over GST control)	1.18 fold enrichment (6-mer frequency, TF over GST control)	1.23 fold enrichment (6-mer frequency, TF over GST control)	1.26 fold enrichment (6-mer frequency, TF over GST control)	1.19 fold enrichment (6-mer frequency, TF over GST control)	1.25 fold enrichment (6-mer frequency, TF over GST control)	1.11 fold enrichment (6-mer frequency, TF over GST control)	1.26 fold enrichment (6-mer frequency, TF over GST control)	1.24 fold enrichment (6-mer frequency, TF over GST control)
ACCTTT	1.45 fold enrichment (6-mer frequency, TF over GST control)	1.36 fold enrichment (6-mer frequency, TF over GST control)	1.36 fold enrichment (6-mer frequency, TF over GST control)	1.58 fold enrichment (6-mer frequency, TF over GST control)	1.42 fold enrichment (6-mer frequency, TF over GST control)	1.49 fold enrichment (6-mer frequency, TF over GST control)	1.31 fold enrichment (6-mer frequency, TF over GST control)	1.32 fold enrichment (6-mer frequency, TF over GST control)	1.3 fold enrichment (6-mer frequency, TF over GST control)	1.43 fold enrichment (6-mer frequency, TF over GST control)
CCCTCG	1.19 fold enrichment (6-mer frequency, TF over GST control)	1.19 fold enrichment (6-mer frequency, TF over GST control)	1.22 fold enrichment (6-mer frequency, TF over GST control)	1.25 fold enrichment (6-mer frequency, TF over GST control)	1.36 fold enrichment (6-mer frequency, TF over GST control)	1.36 fold enrichment (6-mer frequency, TF over GST control)	1.25 fold enrichment (6-mer frequency, TF over GST control)	1.17 fold enrichment (6-mer frequency, TF over GST control)	1.06 fold enrichment (6-mer frequency, TF over GST control)	1.25 fold enrichment (6-mer frequency, TF over GST control)
TCTGCG	1.22 fold enrichment (6-mer frequency, TF over GST control)	1.22 fold enrichment (6-mer frequency, TF over GST control)	1.15 fold enrichment (6-mer frequency, TF over GST control)	1.24 fold enrichment (6-mer frequency, TF over GST control)	1.2 fold enrichment (6-mer frequency, TF over GST control)	1.14 fold enrichment (6-mer frequency, TF over GST control)	1.19 fold enrichment (6-mer frequency, TF over GST control)	1.31 fold enrichment (6-mer frequency, TF over GST control)	1.09 fold enrichment (6-mer frequency, TF over GST control)	1.45 fold enrichment (6-mer frequency, TF over GST control)
CATCCT	1.59 fold enrichment (6-mer frequency, TF over GST control)	1.63 fold enrichment (6-mer frequency, TF over GST control)	1.12 fold enrichment (6-mer frequency, TF over GST control)	1.63 fold enrichment (6-mer frequency, TF over GST control)	1.62 fold enrichment (6-mer frequency, TF over GST control)	1.51 fold enrichment (6-mer frequency, TF over GST control)	1.63 fold enrichment (6-mer frequency, TF over GST control)	1.59 fold enrichment (6-mer frequency, TF over GST control)	1.21 fold enrichment (6-mer frequency, TF over GST control)	1.55 fold enrichment (6-mer frequency, TF over GST control)
ATATCA	1.1 fold enrichment (6-mer frequency, TF over GST control)	1.19 fold enrichment (6-mer frequency, TF over GST control)	1.04 fold enrichment (6-mer frequency, TF over GST control)	1.21 fold enrichment (6-mer frequency, TF over GST control)	1.19 fold enrichment (6-mer frequency, TF over GST control)	1.16 fold enrichment (6-mer frequency, TF over GST control)	1.29 fold enrichment (6-mer frequency, TF over GST control)	1.08 fold enrichment (6-mer frequency, TF over GST control)	1.13 fold enrichment (6-mer frequency, TF over GST control)	1.14 fold enrichment (6-mer frequency, TF over GST control)
TCCTCA	1.52 fold enrichment (6-mer frequency, TF over GST control)	1.52 fold enrichment (6-mer frequency, TF over GST control)	1.2 fold enrichment (6-mer frequency, TF over GST control)	1.63 fold enrichment (6-mer frequency, TF over GST control)	1.57 fold enrichment (6-mer frequency, TF over GST control)	1.67 fold enrichment (6-mer frequency, TF over GST control)	1.66 fold enrichment (6-mer frequency, TF over GST control)	1.44 fold enrichment (6-mer frequency, TF over GST control)	1.4 fold enrichment (6-mer frequency, TF over GST control)	1.48 fold enrichment (6-mer frequency, TF over GST control)
